From PubChem BioAssay
The list is not random: actives were taken first. Their share in the collection is about 8.3%.
VP16 counter: counter-screen for ROR gamma inhibitors: Gal4-VP16 reporter. AID 2546. Potency, µM (doses to about 53.6 µM), inactives show top-dose activity, negative = inhibition, usual class: inhibitors. 3.5% of 310,000 active. Drosophila S2 Gal4-VP16 UAS-luciferase, luminescence, 20 h;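 note: Gal4-VP16 expression switched on by copper sulfate through the metallothionein promoter; potency is the fitted concentration of half-maximal effect; % is set by controls: 0 for no effect and ±100 for the full control effect; nearly all actives have a fitted effect of over 50% in size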
SW480 rerep: inducers of DNA re-replication in SW480 colon cancer cells; SW480 DNA re-replication, Hoechst DNA content imaging, 48 h; Potency, µM (top dose mostly 46.1 µM), without a hit: top-dose re-replication activation, actives largely listed as activators; 1.8% of 340,000 active; AID 624297; note: potency is the fitted concentration of half-maximal effect; % of control where 0% means no effect; nearly all actives have a fitted effect of over 55% in size
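Hoechst fluorescence of nuclei (405 nm excitation, 500-530 nm emission) measured by plate-scanning imager after 48 hr compound exposure at 37 C; re-replication scored as increased number of nuclei with elevated intensity.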
MCF10A rereplic: induces DNA re-replication in MCF 10a normal breast cells; Potency, µM (top dose mostly 46.1 µM), for the others: top-dose activity, positive = re-replication, hits mostly activators; AID 624296; MCF 10A DNA re-replication, Hoechst nuclear intensity, 48 h; 2.9% of 350,000 active; note: potency is the fitted concentration of half-maximal effect; % of control where 0% means no effect; nearly all actives have a fitted effect of over 50% in size
Chronic BCR inh: inhibitors of chronic active B-cell receptor signaling; 0.05% of 340,000 active; Potency, µM (highest dose often 46.1 µM), inactives show at the top dose activity change, negative = inhibition, usual class: inhibitors; ABC-DLBCL IkBa-CBG/CBR reporter, luminescence ratio, 4 h; AID 493014; active = well fitted inhibition curve with a large enough effect in the signal ratio, with a control signal flat, not every such curve was filed as active; inconclusive = small, poorly fitted or top-dose-only effect, or effect the other way, or a change in a side signal; the % refers to the signal ratio;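 note: potency is the fitted concentration of half-maximal effect; plate controls were basal doxycycline-induced cells for no effect and cells given 10 µM MG132 for full effect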
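TMD8 human ABC-DLBCL cells with doxycycline-inducible IκBα–green luciferase fusion and unfused red luciferase, in 0.5% FBS medium; compounds up to 46 uM, 4 h at 37C. Green/red luminescence ratio, filter-overlap corrected, fitted to concentration-response curves.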
RORg inh: ROR gamma (mouse) transcription inhibition; P51450; Potency, µM (highest dose often 53.6 µM), inactives show at the highest dose activity change, negative = inhibition, actives largely listed as inhibitors; 5.4% of 310,000 active; Drosophila S2 Gal4-RORgamma UAS-luciferase reporter, 20 h; note: potency is the fitted concentration of half-maximal effect; % is set by controls: 0 for no effect and ±100 for the full control effect; nearly all actives have a fitted effect of over 60% in size
Target sequence (P51450 whole entry, looked up, the tested form may be a part): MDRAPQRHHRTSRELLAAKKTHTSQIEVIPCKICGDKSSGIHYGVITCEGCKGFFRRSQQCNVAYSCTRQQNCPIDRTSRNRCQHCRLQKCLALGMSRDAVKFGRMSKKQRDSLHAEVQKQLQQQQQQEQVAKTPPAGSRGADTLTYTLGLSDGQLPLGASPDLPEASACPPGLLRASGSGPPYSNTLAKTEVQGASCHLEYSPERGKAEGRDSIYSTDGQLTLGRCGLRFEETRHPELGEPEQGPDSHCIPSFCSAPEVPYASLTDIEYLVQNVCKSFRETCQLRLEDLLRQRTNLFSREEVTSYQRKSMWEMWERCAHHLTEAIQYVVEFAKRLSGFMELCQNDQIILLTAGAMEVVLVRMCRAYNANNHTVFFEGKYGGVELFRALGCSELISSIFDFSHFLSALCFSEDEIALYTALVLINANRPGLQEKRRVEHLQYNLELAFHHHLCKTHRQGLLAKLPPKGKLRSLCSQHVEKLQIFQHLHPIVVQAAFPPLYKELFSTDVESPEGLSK
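Luminescence from a UAS-regulated Photinus luciferase reporter in stably transfected Drosophila Schneider cells is measured; decreased signal marks ROR gamma inhibition. Fusion expression is induced by 700 uM copper sulfate for 20 hr.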
Giardia kill: Giardia lamblia killing; activity change, % at 7.66 µM, hits read low; Giardia lamblia trophozoite viability; 0.15% of 340,000 active; in the data active = activity change below about -80%; inconclusive = between about -30% and that limit;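 note: parasites exposed to compound for two days anaerobically before the ATP read; % is set by controls: 0 for no effect and ±100 for the full control effect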
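Compounds were tested on trophozoites seeded at 100 cells/well and held 48 hrs at 37 deg C anaerobically. An ATP-based luminescent kit measured the remaining live cells.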
The depositor's hits bear a star; ? = inconclusive; / = not tested or not shown; [ ] = dose if it differs, or a comment. Unless noted, calls come from the whole dose curve; as a rule, active = well fitted curve in the direction sought with a large enough effect; inconclusive = small, poorly fitted or top-dose-only effect, or another doubt; inactive = no such curve, though single readings can be large; an effect the other way counts as inactive or inconclusive.

SMILES | VP16 counter | SW480 rerep | MCF10A rereplic | Chronic BCR inh | RORg inh | Giardia kill
COc1ccc(-c2cn3nc4c(nc3n2)CCCC4)cc1 | 1.3µM* | ? | 7% | -18% | ? | 10
FC(F)(F)c1ccc(C2[C@H]3CN(CC4CCCCC4)[C@H](c4ccccc4)C34CC2(c2cccnc2)C4)cc1 (stereo partly drawn) | 7% | 1% | -4% | 0% | -24% | 1
CN(C(=S)NC(=O)C1(C)CC1(Cl)Cl)c1ccccc1 (stereo not drawn) | ? | -2% | 6% | ? | ? | 16
O=c1c(-c2ccc(F)cc2)nc2cnc(N3CCNCC3)nc2n1-c1ccccc1 | -13% | / | / | / | -40% | /
CC1CCCN(c2ccc(C(=O)Nc3nnc(C4CC4)s3)cc2[N+](=O)[O-])C1 (stereo not drawn) | ? | -5% | 17% | 3% | 13µM* | -14
O=C(COC(=O)c1cc([N+](=O)[O-])ccc1N1CCOCC1)Nc1ncc(Cl)cc1Cl | ? | 2% | 11% | 3% | ? | -3
CCn1c(C(=O)N2CCc3ccccc3C2)cc2oc3ccccc3c21 | -23% | 1% | 16µM* | ? | -37% | -5
O=C(Cc1ccccc1)N/N=C/c1ccc2cccc(O)c2n1 | ? | ? | ? | -13% | 7.9µM* | 17
Cc1ccc(CNC(=O)c2ccc3nc4[nH]c5ccccc5c4nc3c2)cc1 | 7.1µM* | / | / | 5% | ? | /
Nc1ccc(S(=O)(=O)Nc2cccc3cccnc23)cc1 | 11µM* | / | / | / | 4µM* | /
COc1ccc(-c2cc(C(=O)N3CCCC3)c3ccccc3n2)cc1 | -6% | -7% | 1% | -15% | -12% | -7
FC(F)Sc1ccc(NC(=S)NC2CCCC2)cc1 | ? | -1% | 18% | ? | 11µM* | 3
CCCCNC(=S)N/N=C/c1ccccc1F | 3.2µM* | -2% | 7% | ? | 2.5µM* | 17
COC(=O)[C@H](Cc1ccccc1)N1C/C=C\COc2c(Cl)cc(Cl)cc2S1(=O)=O | / | 13% | -27% | ? | / | -10
CC(=O)Nc1ccc(-c2csc(NNC(=O)c3ccc(C)cc3)n2)cc1 | 3%[10 µM] | 14% | -1% | -3% | -22% | -4
CCOC(=O)c1c(C(F)(F)F)cc(-c2ccc(F)cc2)nc1C | 7% | -12% | -1% | 6% | 19% | -8
O=C(NCCc1ccccc1)c1ccccc1Cl | 7.9µM* | -4% | 8% | ? | 8.9µM* | 2
CC1=[N+](C)c2ccc3ccccc3c2C1(C)C | 2.5µM* | ? | ? | ? | ? | -5
N#CC1=C(N)Oc2cc(N)ccc2C1C1CCCCC1 (stereo not drawn) | -8% | 18µM* | 8.2µM* | ? | -15% | 3
COc1ccc(-c2cc(C(=O)Nc3c(C)n(C)n(-c4ccccc4)c3=O)no2)cc1OC | -5% | 39% | -1% | ? | 16% | -8
Cc1ccc(NC(=O)c2cc(-n3cnnc3)ccc2Cl)cc1 | 9% | -2% | 28% | 5% | 3% | -3
COc1cccc(C(=O)NC(=S)N2c3ccccc3CC2C)c1OC (stereo not drawn) | 14µM* | 8% | 23% | ? | 4µM* | 5
O=C(NCCN1C(=O)S/C(=C\c2ccc(OC(F)F)cc2)C1=O)C1=COCCO1 | / | 21µM* | 18µM* | ? | / | 1
O=C(O)CCn1cc(/C=C\C(=O)c2ccc(Cl)cc2)c(-c2cccc(Br)c2)n1 | ? | -3% | 12µM* | ? | ? | -11
COC(=O)c1c(-c2ccc(OC)cc2)sc2cc3c(cc12)OCO3 | / | -5% | ? | ? | / | -2
SMILES | VP16 counter | SW480 rerep | MCF10A rereplic | Chronic BCR inh | RORg inh | Giardia kill
COC(=O)N/N=C(C)/C=C/c1ccccc1 | / | -2% | -3% | / | / | 26
CCCC(=O)Nc1cc(C(=O)N(C)CC(OC)OC)ccc1S(=O)(=O)c1ccc(C)cc1 | 2% | 1% | -7% | 1% | 6% | 5
COC(=O)c1ccc(C(=O)OC)c(NC(=S)N2CCN(c3ccccc3F)CC2)c1 | -3% | -3% | 0% | 2% | ? | -4
CCOC(=O)N1CCN(c2ncnc3c2[nH]c2ccc(OC)cc23)CC1 | -16% | 0% | 6% | 2% | 0% | 18
COc1ccc(CCn2c(N)c(C(=O)NCc3ccco3)c3nc4ccccc4nc32)cc1OC | -11% | 19% | -1% | ? | 27% | -5
CCc1nnc(SCC(=O)Nc2nccs2)n1CC | -3% | -16% | 10% | ? | -4% | -25
O=C(N/N=C/c1ccccc1O)c1ccncc1 | 2.8µM* | ? | ? | ? | 3.2µM* | 7
O=C(NC(=S)Nc1ccc(S(=O)(=O)N2CCCC2)cc1)c1cccs1 | 13µM* | 25% | -3% | ? | 4.5µM* | -15
Cc1ccc(C(=O)NCC(=O)OC(C)C(=O)Nc2ccc(N(C)C)cc2)s1 (stereo not drawn) | 0% | ? | 30% | ? | 0% | 15
COc1cc(/C=C2\CCC(C)C3=C(c4cc(OC)c(OC)c(OC)c4)C(C#N)=C(N)OC32)cc(OC)c1OC (stereo not drawn) | / | ? | 8.2µM* | / | / | -3
CCOc1ccc(-n2nc3c(=O)n(CCN4CCCCC4)nc(C)c3c2C)cc1 | 3% | 23µM* | 0% | -1% | -1% | 8
COc1cc(CN2CCN(c3cccc(Cl)c3)CC2)cc(OC)c1OC | -15% | 16µM* | 16µM* | -6% | -29% | 5
O=C(Cc1ccccc1)NC(=S)Nc1ccc(OC(F)F)cc1 | 11µM* | 7% | -6% | 0% | 20µM* | 4
COC(=O)c1cc2c(ccn2-c2ccc(F)cc2)n1CC(=O)OC(C)C | -3% | -8% | 16µM* | 20% | -6% | -22
CCN(Cc1cc(=O)n2ccsc2n1)Cc1nc2cc(OC)c(OC)cc2c(=O)[nH]1 | -1% | 1% | -1% | -5% | -42% | 25
COc1ccccc1CNC(=O)CSc1cc(C)[nH]c(=O)n1 | / | / | / | 16% | / | /
